# In the library only some 9.6% were active in any assay of this set; here they are far more common.
# Ins promoter up: insulin promoter activators in MIN6 cells, imaging, high-content screening, mouse beta cells; MIN6 insulin promoter-GFP reporter; hits give high values; z-score at 5 µM; 190,000 compounds, 0.3% hits; AID 1625, 2009;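 active = z-score above 3 at 5 µM with at least 500 cells counted in the well; inconclusive = wells under 500 cells, flagged as cytotoxic or low count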
# bCat KO growth: primary screen for growth suppressors in beta-catenin knockout HCT116 cells (colon tumor, human); HCT116 beta-catenin knockout viability, CellTiter-Glo, 60 h; hits give low values; viability, % at 10 µM; 140,000 compounds, 1.5% hits;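 active = viability at or under a set limit, the compound median less 4 SD, cut at about 6% in these data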
# HCT116 PTEN-null: growth suppression of PTEN-null HCT116, primary screen, cell-based, CellTiter-Glo; HCT116 PTEN-null viability, 60 h; hits give low values; viability, % at 10 µM; 140,000 compounds, 1.2% hits; AID 827, 2007;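 active = viability at or below a set limit, 4 SD under the median of all tested compounds, cut at about 3.7% in these data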;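 note: PTEN knockout HCT116 line with beta catenin targeted HCT116 as companion control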
# INS promoter inh: inhibitors of insulin promoter-driven GFP, primary screen, imaging, TRM-6 cells (human fetal islet line), eGFP reporter, cell count. reporter expression induced with tamoxifen. AID 1273, 2008. inhibition, % at 2 µM. 130,000 compounds, 0.9% hits;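 active = inhibition above the mean plus 3 SD, with well images judged a real hit on visual review, cut at about 60% in these data, passing the limit was not always enough; inconclusive = inhibition over the cutoff but images rejected on review; inactive = inhibition not above the cutoff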
# Autophagy HCS: autophagy modulators in MEF cells, primary screen, imaging, high-content, MEF GFP-LC3 | MEF GFP-LC3 puncta imaging; test concentration mostly 10 µM | calls only at 10 µM (by protocol) | 190,000 compounds, 0.98% hits | AID 463193, 2010;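 active = percentage of spot-positive cells more than 3 SD above its plate mean, without a fluorescence outlier flag or 80% toxicity; inconclusive = no clear call, values can overlap the other calls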
# Lmaj promast: Leishmania major promastigote growth inhibition, primary screen. 200,000 compounds, 9% hits. inhibition, % at 10 µM. Leishmania major promastigotes, resazurin fluorescence viability. AID 1063, 2008; in the data active = inhibition above about 50%;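 note: promastigotes grown with compound for 44 hours at 28 °C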
# A number is an active result; - = inactive; ? = inconclusive; . = not tested or not shown; + = active, no number.
SMILES,Ins promoter up,bCat KO growth,HCT116 PTEN-null,INS promoter inh,Autophagy HCS,Lmaj promast
COc1cccc(C(=O)C2CCCN(Cc3ccccn3)C2)c1 (stereo not given),-,.,.,.,-,-
C=CCN1C(=O)/C(=C/c2ccc3c(c2)CCCN3CCC)C(=O)NC1=S,-,-,-,-,-,91
Clc1ccc2c(c1)C(OC1CN3CCC1CC3)c1ccccc1CS2 (stereo not given),?,-,-,-,-,100
CSc1ccc(C(=O)C2CCCN(Cc3cc4ccccc4[nH]3)C2)cc1 (stereo not given),-,.,.,-,-,88
CC1CCC/C=C/C2CC(O)CC2C(O)/C=C/C(=O)O1 (stereo not given),?,2.8,-,-,-,-
O=C(COc1ccccc1)N1CCN(C2CC3CCC2C3)CC1 (stereo not given),.,-,-,-,-,72
O=C(CNC(=O)c1cccc(Cl)c1)Nc1ccc(Br)cc1C(=O)c1ccccc1,-,-,-,-,-,59
CN1CCCC1C(O)(c1ccccc1)c1ccccc1 (stereo not given),.,.,.,-,-,-
O=C1C(=O)c2ccccc2-c2ccccc21,?,1.7,2.2,-,-,100
CCCNc1nc(OC)nc(N2CC3CC(C2)c2cccc(=O)n2C3)n1 (stereo not given),-,.,.,-,-,-
CC(=O)C1(c2ccccc2)CCNCC1,-,-,-,-,-,-
O=C1CC(c2cccnc2)=NN1c1ccccc1,-,.,.,-,-,-
O=c1[nH]c(=O)n(C2CCCCC2)c(O)c1C1NCCc2ccccc21 (stereo not given),-,-,-,-,-,-
O=C(CN1CCCCC1)c1ccc(F)cc1,-,.,.,.,.,.
COc1ccccc1/C=C1/C(=N/O)C2CCN1CC2,-,-,-,-,-,-
OCC1(CO)COC(c2cccnc2)N1 (stereo not given),-,-,-,-,-,-
CN1CCN(C(=O)COc2ccc(Oc3ccccc3)cc2)CC1,-,.,.,.,-,-
O=C(O)c1cccc2nc3ccccc3nc12,-,.,.,.,-,100
CN1CCN(CCOC2c3ccccc3CSc3ccc(Cl)cc32)CC1 (stereo not given),-,-,-,-,-,99
CNc1cc(Cl)c2nonc2c1[N+](=O)[O-],-,.,.,.,-,75
CCCCCCn1c(O)c(C=Nc2ccccc2N2CCOCC2)c(=O)[nH]c1=S,3.2,.,.,.,.,.
C[C@H]1CCC/C=C/C2C[C@H](O)CC2[C@H](O)/C=C/C(=O)O1 (stereo not given in full),.,-,-,-,+,-
CC(C)(C)c1ccc(C(=O)C2CCCN(Cc3ccon3)C2)cc1 (stereo not given),-,.,.,.,-,80
COc1ccc(NP(=O)(Oc2cccc(C)c2)Oc2cccc(C)c2)cc1OC,-,.,.,.,.,.
CC12CN3CCN(C1)CC(C)(C3)C2=NN,-,.,.,.,.,.
SMILES,Ins promoter up,bCat KO growth,HCT116 PTEN-null,INS promoter inh,Autophagy HCS,Lmaj promast
CCCCn1c(O)c(/C=N/N2CCOCC2)c(=O)[nH]c1=S,-,.,.,.,.,.
Cc1cc(C)nc(-n2c(C)nc3cc(Cl)ccc3c2=O)c1,-,-,-,-,-,-
COc1ccc(F)cc1C(=O)C1CCCN(Cc2cnc(C)s2)C1 (stereo not given),-,.,.,.,-,-
O=C(c1ccccc1)C(CN1CCCC1)c1ccccc1 (stereo not given),?,1.8,1.5,-,-,100
CCNC(=S)N1CCn2cccc2C1c1cccnc1 (stereo not given),-,.,.,-,-,70
O=C(c1ccc(Cl)cc1)C1CCCN(Cc2ccon2)C1 (stereo not given),.,.,.,-,-,-
COc1c(C)cc(C(=O)C2CCCN(Cc3cnc(C)s3)C2)cc1C (stereo not given),-,.,.,.,-,70
COC(=O)c1ccccc1-n1c(C)nc2ccccc2c1=O,.,-,-,-,-,-
COc1c(C)cc(C(=O)C2CCCN(Cc3ccccn3)C2)cc1C (stereo not given),-,.,.,-,-,100
COc1ccc(C2NCc3ccc4c(c3-n3cccc32)OCO4)cc1O (stereo not given),-,-,-,-,+,74
Cc1ncc(CN2CCCC(C(=O)c3cccc(OC(C)C)c3)C2)s1 (stereo not given),.,.,.,-,-,89
O=C(C1CC(=O)N(C2CCCCCCC2)C1)N1CCC2(CC1)OCCO2 (stereo not given),-,-,-,74,-,-
Cc1[nH]c2c(C(F)(F)F)cccc2c1CCN,-,-,-,-,-,-
O=C(COc1ccc(Br)cc1)N1CCN(C2CCCC2)CC1,-,-,-,-,-,93
CN1C2CCC1CC(OC(=O)c1cc(Cl)cc(Cl)c1)C2 (stereo not given),-,-,-,-,-,-
O=C(c1ccc(-c2ccccc2)cc1)C1CCCN(Cc2ccn[nH]2)C1 (stereo not given),.,.,.,-,-,98
FC(F)(F)c1ccc2c(c1)ncn2C1CCN(Cc2nnnn2C2CCCCC2)CC1,.,-,-,.,-,-
CN1CCC(N(C)c2ncnc3ccc(Br)cc23)CC1,-,-,-,?,-,52
CC(C)CN1CCN(Cc2ccc(F)cc2Cl)CC1CCO (stereo not given),-,.,.,.,.,.
CC1CN(c2ccc([N+](=O)[O-])c3cccnc23)CC(C)N1 (stereo not given),-,-,-,-,-,-
CCOC(=O)c1nc2ccccc2c(=O)n1-c1ccc(C)cc1C,-,-,-,.,-,-
O=S(=O)(c1ccc(Cl)cc1)N1CCCC1c1cccnc1 (stereo not given),-,.,.,.,.,.
Cc1ccc(OCC(=O)NCCN2CCN(C(=O)COc3ccc(C)cc3)CC2)cc1,-,-,-,-,-,-
CCOc1ccc(-n2c(O)c(N=Nc3ccc([N+](=O)[O-])cc3)c(=O)[nH]c2=O)cc1,-,.,.,-,-,-
Cc1cc(C)c(-n2c(O)c(/C=N/N3CCCCC3c3cccnc3)c(=O)[nH]c2=O)c(C)c1 (stereo not given),-,-,-,.,-,-
SMILES,Ins promoter up,bCat KO growth,HCT116 PTEN-null,INS promoter inh,Autophagy HCS,Lmaj promast
CCC(=NCc1ccco1)c1c(O)n(-c2ccccc2C)c(=O)[nH]c1=O,-,.,.,.,.,.
CC(C)(C)N1C(=O)NC(=O)/C(=C\c2ccc3c(c2)CCN3CCCCl)C1=O,-,.,.,.,.,.
O=C(Nc1ccc(Cl)cc1C(=O)c1ccccc1)c1ccccc1,-,-,-,-,-,69
Cc1nc2cc(C(F)(F)F)ccc2n1C1CCN(Cc2nnnn2Cc2ccc3c(c2)OCO3)CC1,-,-,-,.,-,-
COc1ccc(Cl)cc1C(=O)C1CCCN(Cc2cnc(C)s2)C1 (stereo not given),-,.,.,.,-,78
O=C1NC(=S)N(C2CC2)C(=O)/C1=C/c1ccc2c(c1)CCN2CCCCl,-,-,-,-,-,74
Cc1ccc(OCC(=O)N2CCN(C3CCC(c4ccccc4)CC3)CC2)cc1 (stereo not given),-,.,.,.,-,57

# Screens as filed in PubChem.
